Measurements as given in PubChem BioAssay (NCATS).
Records with an inconclusive call do not appear. Entries that show only a call come without a potency. Unmarked numbers belong to inactive results. The source made the active and inactive calls. Calls come from the whole dose curve; as a rule, active = well fitted inhibition curve with a large enough effect; inconclusive = small, poorly fitted or top-dose-only effect; inactive = no such curve, though single readings can be large or run the other way.

How the values were obtained:
[1] = system: Zika virus NS2B-NS3 protease (unlinked complex); experiment: Primary screen GU Rhodamine qHTS for Zika virus inhibitors: Unlinked NS2B-NS3 protease assay (AID 1347159); note: nearly all actives have a fitted effect of over 60% in size
Procedure, shortened: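 Unlinked NS2B/NS3, 25 nM; Rhod110 peptide, 1.5 microM; compounds, up to 114 microM. Reaction run 15 min at RT in 10 mM Tris-HCl pH 8.0, 0.01% Tween 20; kinetic fluorescence change fitted with a 4-parameter Hill model.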

[2] = system: Zika virus NS2B-NS3 protease (linked construct); experiment: Primary screen NINDS Rhodamine qHTS for Zika virus inhibitors (AID 1347160); note: nearly all actives have a fitted effect of over 55% in size
Procedure, shortened: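 Single-chain NS2B-NS3 protease, 25 nM, pH 8.0; compounds preincubated 15 min. Activity: Rhodamine110 release from 1.5 microM substrate over 15 min, room temperature, data fitted to 4-parameter Hill.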

Structure (SMILES)	Potency [1]	Potency [2]	activity change, negative = inhibition [1]	activity change, negative = inhibition [2]
OC[C@H]1O[C@@H](OCCc2ccccc2)[C@H](O[C@@H]2OC[C@](O)(CO)[C@H]2O)[C@@H](O)[C@@H]1O	inactive	inactive	–	–
C=C1C[C@]23C[C@H]1CC[C@H]2[C@@]12CC[C@H](O)[C@@](C)(C(=O)O1)[C@H]2[C@@H]3C(=O)O	inactive	inactive	–	–
C[C@@H]1N[C@H]2N(C1=O)c1ccccc1[C@@]2(O)C[C@@H]1C(=O)N[C@@H](C)c2nc3ccccc3c(=O)n21	inactive	inactive	–	–
CC(Cc1cc2c(c(C(N)=O)c1)N(CCCO)CC2)NCCOc1ccccc1OCC(F)(F)F (centres undefined)	inactive	inactive	–	–
C/C=C(\C)C(=O)O[C@@H]1CC2[C@@H](CC=C3C[C@@H](O[C@H]4C[C@H](OC)[C@H](O[C@H]5C[C@H](OC)[C@H](O[C@@H]6O[C@H](C)[C@@H](O[C@H]7C[C@H](OC)[C@H](O[C@@H]8O[C@H](CO)[C@@H](O)[C@H](O)[C@H]8O)[C@@H](C)O7)[C@H](OC)[C@H]6O)[C@@H](C)O5)[C@@H](C)O4)CC[C@@]32C)[C@@]2(O)CC[C@H](C(C)=O)[C@@]12C (some centres undefined)	–	–	8.5% [at 19.1 µM]	18.6% [at 10.7 µM]
C=CC[C@]12C[C@@H](OC)C(=O)C(OC)=C1O[C@@H](c1cc(OC)c3c(c1)OCO3)[C@@H]2C	inactive	inactive	–	–
CC(C)(O[C@@H]1O[C@H](CO)[C@@H](O)[C@H](O)[C@H]1O)C(OC(=O)/C=C\c1ccc(O)cc1)C(=O)OCc1ccc(O[C@@H]2O[C@H](CO)[C@@H](O)[C@H](O)[C@H]2O)cc1 (some centres undefined)	inactive	inactive	–	–
CCOC(=O)C(CCc1ccccc1)NC(C)C(=O)N1C(=O)N(C)CC1C(=O)O (centres undefined)	inactive	inactive	–	–
c1ccc(-c2csc(N3CCOCC3)n2)cc1	inactive	inactive	–	–
CC(=O)OC1C(=O)C2(C)C(O)CC3OCC3(OC(C)=O)C2C(OC(=O)c2ccccc2)C2(O)CC(OC(=O)C(O)C(NC(=O)c3ccccc3)c3ccccc3)C(C)=C1C2(C)C (centres undefined)	inactive	inactive	–	–
CC(C)NCC(C(=O)N1CCN(c2ncnc3c2C(C)CC3O)CC1)c1ccc(Cl)cc1 (centres undefined)	inactive	inactive	–	–
C=C[C@H]1C(O[C@@H]2O[C@H](CO)[C@@H](O)[C@H](O)[C@H]2O)OC=C2C(=O)N3CCc4c([nH]c5ccccc45)C3CC21 (some centres undefined)	inactive	inactive	–	–
C=C(C(=O)OC)C1C(O)CC2(C)C(=O)CCC(O)(CO)C2C1O (centres undefined)	inactive	inactive	–	–
COc1cc(/C=C/CO)cc(OC)c1O[C@@H]1O[C@H](CO[C@@H]2O[C@H](CO)[C@@H](O)[C@H](O)[C@H]2O)[C@@H](O)[C@H](O)[C@H]1O	inactive	inactive	–	–
COc1cc(C(=O)NC2CCN(C)CC2)ccc1Nc1ncc2c(n1)N(C1CCCC1)CC(F)(F)C(=O)N2C	inactive	inactive	–	–
COC(=O)C1=COC(O[C@@H]2O[C@H](CO)[C@@H](O)[C@H](O)[C@H]2O)[C@H]2[C@@H]1[C@H](OC(=O)CCc1ccc(O)cc1)C[C@]2(C)O (some centres undefined)	inactive	inactive	–	–
CC1CCC2(OC1)OC1CC3C4CCC5C[C@@H](O[C@@H]6O[C@H](CO[C@@H]7OC[C@@H](O)[C@H](O)[C@H]7O)[C@H](O)[C@H](O)[C@H]6O)CC[C@]5(C)C4CC[C@]3(C)C1C2C (some centres undefined)	inactive	inactive	–	–
CO[C@H]1/C=C/[C@@](C)(O)/C=C/C(=O)O[C@H](C)[C@@H](C)CC/C=C/1C	inactive	inactive	–	–
CC[C@H]1OC(=O)[C@H](C)[C@@H](O[C@H]2C[C@@](C)(OC)[C@@H](O)[C@H](C)O2)[C@H](C)[C@@H](O[C@@H]2O[C@H](C)C[C@H](N(C)C)[C@H]2O)[C@](C)(O)C[C@@H](C)C(=O)[C@H](C)[C@H]2OC(=O)O[C@@]21C	inactive	inactive	–	–
COC1CC(O[C@H]2CC[C@@]3(C)C(CCC4C3[C@H](OC(C)=O)[C@@H](OC(=O)/C=C/c3ccccc3)[C@]3(C)C(C(C)=O)CC[C@]43O)C2)OC(C)C1OC1CC(OC)C(OC2CC(OC)C(OC3OC(C)C(OC4OC(CO)C(O)C(O)C4O)C(OC)C3O)C(C)O2)C(C)O1 (some centres undefined)	–	–	-9.68% [at 19.1 µM]	20.6% [at 10.7 µM]
COC(=O)CCc1cc2ccoc2c(OC)c1O[C@@H]1O[C@H](CO)[C@@H](O)[C@H](O)[C@H]1O	inactive	inactive	–	–
O=C1CCC=CC1(O)C(=O)OCc1ccccc1O[C@@H]1O[C@H](CO)[C@@H](O)[C@H](O)[C@H]1O (some centres undefined)	inactive	inactive	–	–
